# Most compounds without a hit are left out; they make up all but 2.7% or so of the library.
# TCR CD3 inh – blocks the human TCR-CD3 interaction | TAMRA-labeled TCR probe fluorescence, biochemical | inhibition, % at 9.4 µM | 0.37% of 360,000 active | AID 651800; in the data active = inhibition above about 19%;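 also: recombinant mutant TCR 2C K166C tagged with TAMRA read by polarization; 0% = receptor in buffer alone and 100% = receptor with positive control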
# pPAFAH FP inh – inhibitors of human plasma PAF acetylhydrolase (pPAFAH). AID 463082. 1.5% of 330,000 active. Q13093. inhibition, % at 3.39 µM. recombinant pPAFAH, FP-rhodamine probe fluorescence polarization;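 active = inhibition above the mean inhibition across the screen plus 3 SD, cut at about 25% in these data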;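 also: inhibitors block binding of the rhodamine activity-based probe so polarization drops; 0% = enzyme with DMSO and 100% = wells lacking pPAFAH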
# PAFAH1B2 inh – inhibitors of human PAFAH1B2; P68402; recombinant PAFAH1B2, FP-rhodamine activity probe, fluorescence polarization; 1.2% of 340,000 active; inhibition, % at 3.39 µM;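 active = inhibition above the mean of all tested compounds plus 3 SD, cut at about 24% in these data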;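 also: 0% = enzyme with DMSO and 100% = wells lacking PAFAH1B2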
# Target sequence (P68402 whole entry, looked up): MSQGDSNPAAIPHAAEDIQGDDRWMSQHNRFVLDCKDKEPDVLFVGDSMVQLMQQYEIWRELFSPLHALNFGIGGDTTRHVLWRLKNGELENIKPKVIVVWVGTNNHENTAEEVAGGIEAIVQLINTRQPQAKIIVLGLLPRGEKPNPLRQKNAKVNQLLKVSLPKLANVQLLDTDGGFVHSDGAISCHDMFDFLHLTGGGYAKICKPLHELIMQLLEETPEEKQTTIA
# PAFAH2 FP inh – PAFAH2 (human) inhibition; 0.99% of 340,000 active; inhibition, % at 3.39 µM; AID 492956; recombinant PAFAH2, FP-rhodamine activity probe, fluorescence polarization; Q99487;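 active = inhibition above the mean over all tested compounds plus 3 SD, cut at about 30% in these data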;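 also: inhibitors block probe labeling of enzyme so polarization drops; 0% = enzyme with DMSO and 100% = wells lacking PAFAH2 protein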
# PAFAH1B3 inh – blocks human PAF acetylhydrolase 1B catalytic subunit 3. inhibition, % at 3.39 µM. recombinant PAFAH1B3, FP-rhodamine probe, fluorescence polarization. 0.28% of 340,000 active. AID 492972;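 active = inhibition above the screen-wide average of all tested compounds plus 3 SD, cut at about 25% in these data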;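 also: 0% = enzyme with DMSO only and 100% = wells lacking PAFAH1B3 protein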
# Target sequence (Q15102 whole entry, looked up): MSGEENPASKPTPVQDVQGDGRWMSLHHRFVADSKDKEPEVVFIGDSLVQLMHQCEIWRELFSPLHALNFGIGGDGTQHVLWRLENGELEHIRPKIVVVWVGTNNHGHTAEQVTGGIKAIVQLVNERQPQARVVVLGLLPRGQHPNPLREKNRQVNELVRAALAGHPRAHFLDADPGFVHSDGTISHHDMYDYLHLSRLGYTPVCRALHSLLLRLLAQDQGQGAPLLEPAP
# PAFAH2 FP conf – confirmation of human PAFAH2 inhibitors. inhibition, % at 3.39 µM. recombinant PAFAH2, FP-rhodamine activity probe, fluorescence polarization. shares compounds with PAFAH2 FP inh. 65% of 2,300 active;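 active = mean inhibition over three repeats above a set limit taken from the earlier primary screen, cut at about 30% in these data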;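 also: inhibitor blocks binding of rhodamine activity probe so polarization falls; 0% = enzyme with DMSO and 100% = wells lacking PAFAH2 protein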
# * marks the source's active call; other numbers are inactive results; nt = no result given; + = active, no number.
SMILES,TCR CD3 inh,pPAFAH FP inh,PAFAH1B2 inh,PAFAH2 FP inh,PAFAH1B3 inh,PAFAH2 FP conf
Cc1cnc(NC(=O)C2CC(=O)N(c3cccc(Cl)c3)C2)s1 (stereo unspecified),-4,0,-1,10,5,nt
Cc1ccc(C(=O)OCC(=O)Nc2cccc(S(=O)(=O)N3CCCCC3)c2)o1,1,6,3,42*,1,26
COc1cc(/C=C/C(=O)O)ccc1O,-7,1,2,-1,-2,nt
Cc1cc(C)nc(Nc2nc(C(N)Cc3ccc(Cl)cc3)cs2)n1 (stereo unspecified),-4,nt,nt,nt,nt,nt
N#CC(C#N)=C1C=C2C=C(N3CCCCC3)CCC2CC1 (stereo unspecified),nt,13,nt,nt,nt,nt
O=C(COC(=O)C1CCCC1)Nc1cccc(Cl)c1Cl,2,8,5,32*,11,7
CCOC(=O)Cc1c(C)nc2c(-c3cccc(Br)c3)c[nH]n2c1=O,4,14,9,33*,5,28
O=c1oc(-c2ccc(F)cc2)nc2ccsc12,-9,-1,-2,48*,7,34*
O=C(Nc1nnc(SCc2ccccc2Cl)s1)C1COc2ccccc2O1 (stereo unspecified),-1,5,11,52*,5,41*
CC(C)(C)c1ccc(OC(=O)N2CCOCC2)cc1,-1,21,-5,30*,2,38*
CCN(CC)S(=O)(=O)c1cccc(NC(=O)COC(=O)/C=C/c2ccco2)c1,-10,15,0,33*,1,24
O=C(CCNC(=O)c1ccc(Br)cc1)NCc1cccnc1,1,5,0,0,3,nt
CCOc1ncccc1C(=O)OCC(=O)Nc1ccc(C)c(S(=O)(=O)N(C)C)c1,0,14,1,80*,-2,86*
O=C(COC(=O)/C=C/c1ccccc1Cl)NCC1CCCO1 (stereo unspecified),3,21,4,27,3,nt
Cc1ccc(NC(=O)Cc2nc(CN(C)CC(=O)Nc3ccc(C)cc3)cs2)cc1,4,14,9,31*,5,16
CCOc1cccc(/C=N/NC(=O)c2ccc3c(c2)OCCO3)c1O,-8,11,8,15,11,nt
NC(=S)n1[nH]c(-c2ccc([N+](=O)[O-])cc2)c(N=Nc2cccc(Cl)c2)c1=O,0,nt,16,36*,17,25
O=C1C[C@@H]2c3c(cccc3CN1Cc1ccc(Cl)cc1)C[C@@H](O)[C@H]2O,-3,nt,6,11,10,nt
COc1ccc(C(=O)OCC(=O)NC(C)CCc2ccccc2)cc1OC (stereo unspecified),-3,11,6,74*,-2,71*
COc1cc2nc(-c3cccs3)oc(=O)c2cc1OC,5,-2,0,41*,17,23
CN(C)c1cccc(C(=O)OCC(=O)Nc2ccccc2-c2ccccc2)c1,-9,6,-2,3,0,nt
O=C(NC1CCCC1)C1C(c2ccc(C(F)(F)F)cc2)=Nc2ccccc2N1C(=O)c1cccc2ccccc12 (stereo unspecified),2,nt,nt,nt,nt,nt
N[C@@H](Cc1cc(I)c(O)c(I)c1)C(=O)O,14,-3,15,54*,17,9
Cc1ccsc1C(=O)N1CCC1(C)C(=O)NS(=O)(=O)c1cccc(F)c1 (stereo unspecified),-4,nt,nt,nt,nt,nt
Cn1c2ccccc2n2c(=O)c(Cl)c(-c3ccccc3)c(C#N)c12,-3,5,5,39*,12,24
SMILES,TCR CD3 inh,pPAFAH FP inh,PAFAH1B2 inh,PAFAH2 FP inh,PAFAH1B3 inh,PAFAH2 FP conf
Cc1ccc(-c2nc(CSCC(=O)N3CCOCC3)c(C)o2)cc1,11,4,3,-1,6,nt
COc1ccc(C(=O)NCC(=O)OCC(=O)NC23CC4CC(CC(C4)C2)C3)cc1,2,5,7,58*,3,44*
COc1ccc(N=C2CCS(=O)(=O)c3sccc32)cc1,-2,3,-1,6,14,nt
CC(=O)c1cccc(NC(=O)COC(=O)c2ccccc2C)c1,6,5,5,63*,-4,62*
O=C(COC(=O)c1ccc2[nH]c3c(c2c1)CCCC3)Nc1ccccc1Cl,2,3,1,32*,8,23
O=C(COC(=O)/C=C/c1cccc(F)c1)NC1CCCCCC1,3,10,6,82*,8,80*
O=C(Nc1ccc(F)cc1F)c1ccc(S(=O)(=O)N2CCCCC2)cc1,4,3,4,-2,9,nt
CCOc1ncccc1C(=O)OCC(=O)Nc1cc(S(=O)(=O)N2CCOCC2)ccc1C,2,8,-3,42*,0,39*
CC(NC(=O)COC(=O)/C=C/c1ccc2c(c1)OCO2)c1ccccc1 (stereo unspecified),9,1,7,47*,1,38*
COc1cccc(OC)c1C(=O)OCC(=O)NCCNC(=O)COC(=O)c1c(OC)cccc1OC,-9,nt,nt,nt,nt,nt
COc1ccc(C(CNC(=O)C(C)Oc2ccc(Br)cc2)N2CCCC2)cc1 (stereo unspecified),-11,4,7,5,7,nt
Cc1c(Cl)cnc(NC(=O)COC(=O)/C=C/c2ccco2)c1Cl,0,nt,3,34*,-1,22
CCCc1c(C(=O)NNc2ccc(C)cc2)cnn1-c1ccccc1,-14,4,4,33*,-1,14
CC(=O)OCCN1C(=O)c2ccc(-c3nc4ccccc4c(=O)o3)cc2C1=O,-8,2,2,53*,-1,46*
O=C(COC(=O)C1CC2CCCC(C1)C2=O)Nc1cccc(F)c1 (stereo unspecified),2,-4,7,68*,4,69*
Cc1cc(/C=C2\SC(N)=NC2=O)c(C)n1-c1ccccc1,3,7,0,49*,-4,33*
Cc1cc(Nc2cccc(C(F)(F)F)c2)cc(=O)n1-c1cccc(C(F)(F)F)c1,-3,nt,nt,nt,nt,nt
CCc1nc2ccc(C(=O)NCCCN3CCCC3=O)cn2c1N(C)CCC(C)C,0,nt,nt,nt,nt,nt
COc1ccc(-n2c(C)cc(/C=C3\C(=O)NN(c4ccccc4)C3=O)c2C)cc1,-1,11,9,20,-3,nt
COc1ccc([N+](=O)[O-])cc1NC(=O)COC(=O)C1CC1,4,0,3,49*,9,-1
Cc1cc2c(nc1C)CCCN2Cc1ccc(Br)cc1,3,nt,nt,nt,nt,nt
Nc1nnc(CC(=O)N/N=C/c2ccc(-c3ccccc3)o2)s1,3,3,2,12,4,nt
O=C(COC(=O)c1cccc(OC(F)F)c1)NC1CCCC1,-5,24,0,52*,7,40*
CCCc1cc(=O)n(-c2nc3ccccc3s2)[nH]1,1,3,1,25,2,nt
CC(=O)OC[C@]12CC[C@H]3[C@@](C)(CC[C@H]4C(C)(C)CCC[C@]34C)[C@@H]1C[C@@H](C1=CC(=O)O[C@@H]1OC(C)=O)O2,nt,7,nt,nt,nt,nt

# Assay outcomes from PubChem BioAssay.
